Test results: PubChem BioAssay AID1159580 (chemical genetic matrix, 2015)
The whole screen tested about 5,500 compounds, of which about 2,000 (36%) were called active. Another 18% or so got no clear call; they are omitted. Rule as the data show it: active = normalized growth mostly below about 0.91 (no sharp cut-off); inconclusive = no clear call, values can overlap the other calls; inactive = mostly above about 0.92. The list shows a part of the results.

Assay: chemical genetic growth profiling, strain panel (AID 1159580);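 also: tested at 20 µM; growth read once vehicle control cultures reached saturation at 30 °C; 1 = growth at the plate median or of vehicle wells; lower values mean less growth of the strain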
Conditions: S. cerevisiae deletion strains, growth OD

Measured: normalized growth

CC(C1OC(C)(C)C(O)C1O)[C@@H]1CC[C@]2(C)C3=CCC4C(C)(C)C(=O)CC[C@]4(C)C3CC[C@@]12C (stereo partly drawn)
inactive: locus YAL013W, strain DEP1, active compounds read low 0.979 | locus YAL021C, strain ccr4, active compounds read low 1.02 | locus YAL026C, strain drs2, active compounds read low 0.987 | locus YAL030W, strain snc1, active compounds read low 1 | locus YBL061C, strain skt5, active compounds read low 0.978 | locus YBR009C, strain hhf1, active compounds read low 0.946 | locus YBR021W, strain FUR4, active compounds read low 1.06 | locus YBR023C, strain chs3, active compounds read low 0.985 | locus YBR171W, strain sec66, active compounds read low 0.985 | locus YBR229C, strain ROT2, active compounds read low 1.02 | locus YBR231C, strain swc5, active compounds read low 0.971 | locus YBR279W, strain paf1, active compounds read low 0.995 | locus YCL011C, strain gbp2, active compounds read low 0.981 | locus YCL016C, strain dcc1, active compounds read low 0.989 | locus YCL029C, strain bik1, active compounds read low 1.01 | locus YCL061C, strain MRC1, active compounds read low 0.995 | locus YCL069W, strain vba3, active compounds read low 0.994 | locus YCR088W, strain abp1, active compounds read low 1 | locus YDL005C, strain med2, active compounds read low 0.968 | locus YDL035C, strain GPR1, active compounds read low 0.931 | locus YDL040C, strain nat1, active compounds read low 0.976 | locus YDL074C, strain BRE1, active compounds read low 0.845 | locus YDL101C, strain DUN1, active compounds read low 0.989 | locus YDL134C, strain PPH21, active compounds read low 0.951 | locus YDL192W, strain arf1, active compounds read low 0.983 | locus YDR001C, strain nth1, active compounds read low 0.999 | locus YDR069C, strain doa4, active compounds read low 0.985 | locus YDR101C, strain arx1, active compounds read low 0.973 | locus YDR137W, strain rgp1, active compounds read low 1.02 | locus YDR159W, strain sac3, active compounds read low 0.898 | locus YDR162C, strain NBP2, active compounds read low 0.958 | locus YDR195W, strain ref2 1.05 | locus YDR297W, strain sur2, active compounds read low 0.981 | locus YDR318W, strain mcm21, active compounds read low 1 | locus YDR334W, strain swr1, active compounds read low 0.987 | locus YDR335W, strain msn5, active compounds read low 0.999 | locus YDR388W, active compounds read low 1.03 | locus YDR392W, strain spt3, active compounds read low 0.838 | locus YDR502C, strain sam2, active compounds read low 0.989 | locus YEL003W, strain gim4, active compounds read low 0.937 | locus YEL037C, strain rad23, active compounds read low 0.983 | locus YEL061C, strain CIN8 (second series), active compounds read low 0.99 | locus YER015W, strain faa2, active compounds read low 0.992 | locus YER016W, strain bim1, active compounds read low 0.99 | locus YER110C, active compounds read low 1.03 | locus YER111C, strain swi4, active compounds read low 0.999 | locus YER155C, strain BEM2 (second series), active compounds read low 0.924 | locus YER155C, strain BEM2, active compounds read low 1.07 | locus YER167W, strain BCK2, active compounds read low 1.01 | locus YFR010W, strain ubp6, active compounds read low 0.973 | locus YGL078C, strain dbp3, active compounds read low 1.03 | locus YGL086W, strain mad1, active compounds read low 1.03 | locus YGL167C, strain pmr1, active compounds read low 0.977 | locus YGL173C, strain kem1, active compounds read low 0.976 | locus YGL227W, strain vid30, active compounds read low 0.99 | locus YGL240W, strain doc1, active compounds read low 0.896 | locus YGL248W, strain PDE1, active compounds read low 0.97 | locus YGL253W, strain hxk2, active compounds read low 0.922 | locus YGR078C, strain PAC10, active compounds read low 0.91 | locus YGR135W, strain pre9, active compounds read low 1.01 | locus YGR252W, strain gcn5, active compounds read low 0.77 | locus YHR013C, strain ard1, active compounds read low 0.966 | locus YHR027C, strain rpn1, active compounds read low 1.02 | locus YHR079C, strain IRE1 (second series), active compounds read low 1.03 | locus YHR094C, strain hxt1, active compounds read low 1.03 | locus YHR129C, strain ARP1, active compounds read low 1 | locus YHR142W, strain chs7, active compounds read low 0.919 | locus YHR200W, strain rpn10, active compounds read low 1.01 | locus YIL066C, strain RNR3, active compounds read low 0.887 | locus YIL073C, strain SPO22, active compounds read low 0.99 | locus YIL125W, strain kgd1, active compounds read low 1.03 | locus YIR030C, strain dcg1, active compounds read low 1.04 | locus YJL092W, strain hpr5, active compounds read low 1 | locus YJL095W, strain BCK1 (second series), active compounds read low 1 | locus YJL095W, strain BCK1, active compounds read low 0.904 | locus YJL115W, strain asf1, active compounds read low 0.985 | locus YJL129C, strain trk1, active compounds read low 0.949 | locus YJL134W, strain LCB3, active compounds read low 1.04 | locus YJL154C, strain vps35, active compounds read low 1.01 | locus YJL164C, strain tpk1, active compounds read low 0.983 | locus YJL166W, strain qcr8, active compounds read low 0.917 | locus YJL168C, strain set2, active compounds read low 1.03 | locus YJL187C, strain SWE1 (second series), active compounds read low 0.958 | locus YJL187C, strain SWE1, active compounds read low 0.999 | locus YKL068W, active compounds read low 1.02 | locus YKL085W, strain MDH1 (second series), active compounds read low 1.05 | locus YKL085W, strain MDH1, active compounds read low 1.05 | locus YKL160W, strain elf1, active compounds read low 0.972 | locus YKL190W, strain CNB1, active compounds read low 1.03 | locus YKR001C, strain vps1, active compounds read low 1.01 | locus YKR026C, strain gcn3, active compounds read low 0.996 | locus YKR091W, strain srl3, active compounds read low 0.995 | locus YLL001W, strain dnm1, active compounds read low 1 | locus YLL026W, active compounds read low 0.997 | locus YLL041C, strain sdh2, active compounds read low 0.992 | locus YLR027C, strain aat2, active compounds read low 0.973 | locus YLR039C, strain RIC1, active compounds read low 1.06 | locus YLR058C, strain SHM2, active compounds read low 0.987 | locus YLR102C, strain apc9, active compounds read low 1.03 | locus YLR221C, strain rsa3, active compounds read low 0.936 | locus YLR258W, strain gsy2, active compounds read low 0.983 | locus YLR262C, strain YPT6 (second series), active compounds read low 0.979 | locus YLR262C, strain YPT6, active compounds read low 1.06 | locus YLR268W, strain sec22, active compounds read low 0.94 | locus YLR342W, strain FKS1, active compounds read low 0.923 | locus YLR357W, strain rsc2, active compounds read low 0.947 | locus YLR370C, strain arc18, active compounds read low 0.988 | locus YLR371W, strain rom2, active compounds read low 1.03 | locus YLR384C, strain iki3, active compounds read low 0.991 | locus YML016C, strain PPZ1, active compounds read low 1.03 | locus YML032C, strain rad52, active compounds read low 0.956 | locus YML120C, strain ndi1, active compounds read low 0.995 | locus YML124C, strain tub3, active compounds read low 1.04 | locus YMR058W, strain fet3, active compounds read low 0.978 | locus YMR078C, strain ctf18, active compounds read low 1.02 | locus YMR125W, strain sto1, active compounds read low 1.01 | locus YMR129W, active compounds read low 0.996 | locus YMR205C, strain PFK2, active compounds read low 0.95 | locus YMR223W, strain ubp8, active compounds read low 0.987 | locus YMR231W, strain pep5, active compounds read low 0.949 | locus YMR307W, strain GAS1, active compounds read low 0.775 | locus YNL067W, strain RPL9B, active compounds read low 0.999 | locus YNL153C, strain GIM3, active compounds read low 0.97 | locus YNL209W, strain ssb2, active compounds read low 0.995 | locus YNL248C, strain rpa49, active compounds read low 0.973 | locus YNL250W, strain rad50, active compounds read low 1.04 | locus YNL271C, strain bni1, active compounds read low 1.02 | locus YNL298W, strain CLA4, active compounds read low 0.973 | locus YNL307C, strain MCK1, active compounds read low 0.942 | locus YNL322C, strain KRE1 (second series), active compounds read low 0.975 | locus YNL322C, strain KRE1, active compounds read low 1.04 | locus YNR049C, strain mso1, active compounds read low 0.982 | locus YNR052C, strain pop2, active compounds read low 1.01 | locus YOL006C, strain TOP1, active compounds read low 0.88 | locus YOL012C, strain htz1 0.776 | locus YOL147C, strain pex11, active compounds read low 0.999 | locus YOR001W, strain rrp6, active compounds read low 0.97 | locus YOR061W, strain CKA2, active compounds read low 1.01 | locus YOR069W, strain VPS5, active compounds read low 1.03 | locus YOR070C, strain gyp1, active compounds read low 0.997 | locus YOR080W, strain dia2, active compounds read low 0.979 | locus YOR083W, strain WHI5, active compounds read low 0.972 | locus YOR106W, strain vam3, active compounds read low 0.961 | locus YOR136W, strain idh2, active compounds read low 1.01 | locus YOR144C, strain elg1, active compounds read low 1.01 | locus YOR265W, strain rbl2, active compounds read low 0.991 | locus YOR270C, strain vph1, active compounds read low 0.821 | locus YOR290C, strain snf2, active compounds read low 0.942 | locus YOR316C, strain cot1, active compounds read low 1.03 | locus YPL051W, strain arl3, active compounds read low 0.94 | locus YPL078C, strain atp4, active compounds read low 1 | locus YPL106C, strain sse1, active compounds read low 1.08 | locus YPL240C, strain hsp82, active compounds read low 0.991 | locus YPR119W, strain clb2, active compounds read low 1.04 | locus YPR141C, strain kar3, active compounds read low 1.04 | locus YPR163C, strain tif3, active compounds read low 0.965 | locus YPR167C, strain met16, active compounds read low 1.03 | strain wtn01, active compounds read low 0.956
active: locus YLR320W, strain mms22, active compounds read low 0.877 | locus YLR418C, strain cdc73, active compounds read low 0.79 | locus YNL071W, strain lat1, active compounds read low 0.906 | locus YNL233W, strain BNI4, active compounds read low 0.867 | locus YOR184W, strain ser1, active compounds read low 0.868
